Screening data from PubChem.
The sample as a whole holds a higher share of hits than the screen did.
Shiga inhibitor: blocks Shiga toxin action in Vero cells; Vero cells, Shiga toxin protein synthesis inhibition reporter; inhibition, % at 38.7 µM; hit rate 9.2% among 290,000; in the data active means inhibition mostly above about 28%, no sharp cut-off; inactive means mostly below about 43%; further: 0% is about no effect
Sm TGR block: inhibitors of Schistosoma mansoni thioredoxin glutathione reductase | purified TGR, DTNB reduction, TNB absorbance 405 nm | Potency, µM (top dose mostly 114 µM), without a hit: at the top dose activity change, negative = inhibition, actives largely listed as inhibitors | hit rate 3% among 360,000; further: potency means the concentration at half of the fitted maximal effect; on the % scale 0 is the no-effect control and ±100 the full control effect; nearly all actives have a fitted effect of over 60% in size
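Kinetic colorimetric format: TGR-catalysed, NADPH-driven DTNB reduction monitored via TNB absorbance. Enzyme dispensed at 20 nM; compound exposure 15 min at room temperature before reaction start.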
LmPK inhibitor: LmPK (Leishmania mexicana) enzyme inhibition | purified LmPK, Kinase-Glo ATP luminescence, 1 h | Potency, µM (highest dose often 57.5 µM), for the others: top-dose activity change, negative = inhibition, hits mostly inhibitors | hit rate 0.37% among 290,000 | AID 1721; further: potency means the concentration at half of the fitted maximal effect; on the % scale 0 is the no-effect control and ±100 the full control effect
Target sequence (Q27686 whole entry, looked up): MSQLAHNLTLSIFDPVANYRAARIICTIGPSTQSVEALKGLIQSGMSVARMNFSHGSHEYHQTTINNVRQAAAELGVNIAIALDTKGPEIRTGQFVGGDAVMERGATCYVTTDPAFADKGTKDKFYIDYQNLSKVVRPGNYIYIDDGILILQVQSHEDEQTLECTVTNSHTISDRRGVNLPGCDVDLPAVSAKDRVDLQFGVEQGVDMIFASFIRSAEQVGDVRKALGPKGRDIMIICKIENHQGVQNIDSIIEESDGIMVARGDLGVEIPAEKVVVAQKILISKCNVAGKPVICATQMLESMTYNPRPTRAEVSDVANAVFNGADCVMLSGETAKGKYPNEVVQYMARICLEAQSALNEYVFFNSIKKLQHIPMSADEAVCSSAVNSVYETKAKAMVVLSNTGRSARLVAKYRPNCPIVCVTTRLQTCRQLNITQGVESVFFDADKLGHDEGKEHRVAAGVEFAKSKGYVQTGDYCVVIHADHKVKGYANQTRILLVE
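qHTS format; LmPK 0.1 nM; substrates PEP 0.5 mM and ADP 0.1 mM. One-hour room-temperature incubation, then coupled luciferase luminescence; 0.5 nM enzyme wells mark activation.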
Cycloheximide cs: affects cycloheximide protein synthesis inhibition readout, counter-screen; cell reporter, cycloheximide protein synthesis inhibition counterscreen; max response, %; hit rate 12% among 300,000; AID 2314; in the data active means max response mostly above about 13%, no sharp cut-off; inactive means mostly below about 14%; further: read at 38.3 µM for the half of the compounds with a filed dose; 0% is about no effect
FBPA Giardia inh: inhibitors of Giardia lamblia fructose-1,6-bisphosphate aldolase. A8B2U2. purified Giardia FBPA. Potency, µM (titrated, usually from 59.6 µM), for the others: top-dose activity, negative = inhibition, hits mostly inhibitors. hit rate 0.71% among 290,000; further: potency means the concentration at half of the fitted maximal effect; on the % scale 0 is the no-effect control and ±100 the full control effect; nearly all actives have a fitted effect of over 55% in size
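Giardia FBPA (40 nM reagent) was preincubated 10 min at RT with compound (up to 57.5 uM final), then substrate plus GAPDH/TPI/NAD/arsenate coupling system with diaphorase/resazurin was added; resorufin fluorescence (525/598 nm) was read after 20 min.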
Tb PYK inh: inhibitors of Trypanosoma brucei pyruvate kinase; Q57TT1; TbPYK enzyme, Kinase-Glo Plus ATP luminescence, 45 min; Potency, µM (titrated, usually from 76.8 µM), without a hit: top-dose activity, negative = inhibition, most hits filed as inhibitors; hit rate 0.12% among 410,000; AID 624173; further: potency means the concentration at half of the fitted maximal effect; on the % scale 0 is the no-effect control and ±100 the full control effect; nearly all actives have a fitted effect of over 50% in size
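Assay buffer: 50 mM TEA pH 7.2, 100 mM KCl, 10 mM MgCl2, 0.05% BSA, 0.01% Tween-20. Pyruvate kinase from T. brucei plus substrate met compound, then ADP (130 uM final). Luminescence was read post 45 min RT.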
* marks the source's active call; other numbers are inactive results; u = inconclusive; x = no result given; [ ] = another dose, or the depositor's remark. Unless noted, the call rests on the fitted dose curve; in most records, active means well fitted curve in the direction sought with a large enough effect; inconclusive means small, poorly fitted or top-dose-only effect, or another doubt; inactive means no such curve, though single readings can be large; an effect the other way counts as inactive or inconclusive.

SMILES | Shiga inhibitor | Sm TGR block | LmPK inhibitor | Cycloheximide cs | FBPA Giardia inh | Tb PYK inh
O=C1/C(=C/c2ccccn2)SC(=S)N1c1ccc(O)cc1 | 67* | 6% | -2% | 30* | -4% | 5%
COc1ccccc1C(=O)CN1C(=O)NC2(CCCCCC2)C1=O | x | x | x | x | x | -3%
Cc1csc2ncc(C(=O)NCc3ccco3)c(=O)n12 | -3 | 45µM* | 2% | -1 | -1% | -2%
Cc1ccc(C(=O)c2c3ccc([N+](=O)[O-])cc3[n+]([O-])n2CCCN)cc1 | x | 35µM* | x | x | x | -12%
COc1ccc(S(=O)(=O)N(Cc2nc(-c3cccc(C)c3)no2)C2CCCCC2)cc1 | x | 2% | x | x | x | 0%
Cc1ccccc1NC(=S)NC(=O)C1CCCCC1 | 45 | 14µM* | -8% | 19* | x | -8%
CC(C)(C)n1ncc2c(=O)n(CC(=O)NCc3ccc(F)cc3)cnc21 | 54* | 6% | 3% | 27* | 10% | 3%
CCOc1ccc(S(=O)(=O)N2CCCCC2)cc1NC(=O)Cc1ccsc1 | x | 2% | x | x | x | 3%
COC(=O)CCCNC(=O)c1ccc2oc(CCCc3ccccc3)nc2c1 | 21* | 4% | -5% | 24* | 4% | -1%
Nc1nc(-c2ccc3c(c2)OCCO3)cs1 | 79* | -33% | -7% | 50* | -1% | -6%
CCOc1ccccc1NC(=O)c1c(NCc2ccc(C)o2)sc2c1CCCCC2 | x | 8.9µM* | x | x | x | u
COc1ccc(NC(=O)C(C)Sc2cc(-c3ccccc3)nc(C)n2)cc1Cl (centres undefined) | x | 10% | x | x | x | -14%
COc1ccc(N2CCN(C(=O)CN3C(=O)COc4ccc(S(=O)(=O)N5CCC(C)CC5)cc43)CC2)cc1 | x | -10% | x | x | x | 2%
O=c1ccn(-c2cccc(C(F)(F)F)c2)nc1-c1ccn(-c2ccccc2)n1 | -18 | 0% | 1% | 10 | 32µM* | -2%
COc1ccc(CNC(=O)CSc2ccsc2[N+](=O)[O-])cc1 | 84* | -28% | -1% | 34* | -1% | -3%
COC(=O)N1CCC2(CC1)CN(c1cccc(-c3ccccc3)c1)C2 | x | x | x | x | -6% | 0%
COc1ccc2[nH]cc(C(=O)NCCc3ccccc3)c(=O)c2c1 | 28* | -3% | 4% | 20 | 3% | 2%
Cc1ccc2sc(N3CCN(C(=O)C4COc5ccccc5O4)CC3)nc2c1C (centres undefined) | x | -1% | x | x | x | 0%
Cc1nnc(NCc2ccco2)s1 | -13 | 2% | -2% | 3 | x | 3%
Cc1cccc(NC(=O)Cn2c(=O)n(Cc3nc(-c4ccccc4)no3)c(=O)c3ccccc32)c1 | x | 11% | x | x | x | 0%
COc1ccc(NC(=O)C2Cc3ccccc3CN2S(=O)(=O)c2ccccc2)cc1OC (centres undefined) | x | 4% | x | x | x | 2%
O=C(Nc1ccc([N+](=O)[O-])cc1)C1COc2ccccc2O1 (centres undefined) | x | -4% | 1% | -4 | 10% | -2%
Cn1c(/C(C#N)=C/c2ccccc2Br)nc2ccccc21 | x | -16% | x | x | x | -7%
O=C(NCc1ccco1)c1noc2c1CCCCC2 | 40* | -1% | -3% | 33* | -4% | 2%
COC(=O)N1C(=O)[C@@](c2ccccc2)(C2CCCCC2)N1C(=O)OC | 13 | 13µM* | -8% | 11* | -13% | 1%
CCc1ccc(-n2nc(C)c3c(C)cc(=O)n(CC(=O)Nc4ccc(C(C)=O)cc4)c32)cc1 | x | 3% | x | x | x | 3%
C/C(N)=C(/C#N)C(=O)COC(=O)CCSc1ccccc1 | -10 | 3% | 1% | 11 | 1% | 1%
Cc1ccc(S(=O)(=O)NC(=O)C2(C)CCN2C(=O)COc2ccc(Cl)cc2)nc1 (centres undefined) | x | x | x | x | x | 0%
O=C(N/N=C/c1ccccn1)NC12CC3CC(CC(C3)C1)C2 | 70* | -12% | 1% | 39* | 20% | -3%
